# Among all 220,000 compounds or so, about 16,000 (7.3%) were called active. Inconclusive results (about 25%) are left out. Only a selection was taken, and actives are over-represented in it overall. A number with no mark means an inactive call. The call rests on the fitted dose curve; in most records, active means well fitted inhibition curve with a large enough effect (not every such curve was filed as active); inconclusive means small, poorly fitted or top-dose-only effect, or another doubt; inactive means no such curve, though single readings can be large or run the other way.
# Molecular target: Aldehyde dehydrogenase 1A1 (Homo sapiens) (UniProt P00352)
# Sequence (P00352 whole entry, looked up): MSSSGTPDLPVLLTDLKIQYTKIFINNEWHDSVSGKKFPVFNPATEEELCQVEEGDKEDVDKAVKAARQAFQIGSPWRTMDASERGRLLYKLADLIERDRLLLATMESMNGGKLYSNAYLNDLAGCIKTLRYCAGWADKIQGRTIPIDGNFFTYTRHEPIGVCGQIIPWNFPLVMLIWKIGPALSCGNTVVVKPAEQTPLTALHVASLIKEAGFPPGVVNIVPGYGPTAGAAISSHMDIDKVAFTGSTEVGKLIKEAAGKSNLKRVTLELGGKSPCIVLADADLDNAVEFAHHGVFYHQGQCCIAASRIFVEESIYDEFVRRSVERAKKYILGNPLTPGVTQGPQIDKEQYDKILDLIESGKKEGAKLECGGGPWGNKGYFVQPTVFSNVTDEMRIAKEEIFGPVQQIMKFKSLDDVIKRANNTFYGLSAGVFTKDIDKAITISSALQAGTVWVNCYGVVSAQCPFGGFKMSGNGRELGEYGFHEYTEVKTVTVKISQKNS
# Assay: qHTS Assay for Inhibitors of Aldehyde Dehydrogenase 1 (ALDH1A1);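 on activity, negative = inhibition: plate controls were no enzyme wells and a reference inhibitor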
# Conditions: Purified ALDH1A1, NADH fluorescence, propionaldehyde substrate; series mostly up to 75.3 µM; activity, negative = inhibition: at the top concentration
# Potency means the concentration at half of the fitted maximal effect.
SMILES,"activity, negative = inhibition",Potency
CCOc1cccc(/C=N/N2C(=O)CSC2=S)c1O,–,7.08 µM (active)
CCOC(=O)/C(C#N)=C\c1c(C)cc(C)c(COC(C)=O)c1C,1.88%,–
CCC(C)[C@@H](C(=O)N1CCNCC1)n1cc(CCCCN)nn1 (stereo partly specified),2.27%,–
COC(=O)c1nc(NC(=O)c2ccc(F)cc2)n[nH]1,7.95%,–
CCCCC1=CC2=CC(=O)C(C)(OC(=O)CC)C(=O)C2=CN1CCCOC(C)C (stereo unspecified),-5.05% [at 13.5 µM],–
Cc1ccc(C)c(-n2cc(CN3CCN(C(=O)c4ncn[nH]4)CC3)c(-c3ccccc3)n2)c1,0.725%,–
Nc1ccc(S(=O)(=O)Nc2nccc(/C=C/c3ccc(Br)s3)n2)cc1,-11.9%,–
Cc1ccnc(NC(=O)c2ccc(Cl)c([N+](=O)[O-])c2)c1,2.29%,–
O=C(OCc1cc(Cl)ccc1OC(F)F)c1cccnc1,2.42%,–
CN(c1ccccc1)S(=O)(=O)c1ccc(Cl)c(C(=O)OCC(N)=O)c1,-15.1%,–
Cc1cccc(C)c1NC(=O)C1(N(C(=O)c2ccccn2)c2ccc(O)cc2)CCCCC1,4.63%,–
Cc1ccc(/C=N/NC(=O)CSc2ccccn2)o1,–,7.94 µM (active)
CCN(CC)C(=O)c1sc(NC(=O)c2ccco2)c(C#N)c1C,2.09%,–
Oc1cc(O)c2c(c1)OC(c1ccc(O)c(O)c1)C(O)C2 (stereo unspecified),–,10 µM (active)
Cc1ccc(-c2cc(C(=O)NN)n[nH]2)o1,9.31%,–
O=C(CCN1CCN(C/C=C/c2ccccc2)CC1)Nc1cccc(F)c1,9.75%,–
CC(C)(C)NC(=O)NCc1ccco1,8.98%,–
COc1ccccc1CNS(=O)(=O)c1ccc(C)cc1,2.08%,–
Cn1c(=O)cc(OCC(=O)N2CCN(c3ccccc3F)CC2)c2ccccc21,-15.9%,–
COCCn1c(C)cc(C(=O)CSc2ncnc3sc4c(c23)CCC4)c1C,-6.4%,–
Cc1ccn(C(CC(=O)c2ccc(Br)cc2)C(=O)O)n1 (stereo unspecified),0.837%,–
Cc1cccc(CCNS(=O)(=O)c2ccc(S(=O)(=O)NC3CCCC3)cc2)c1,-12.2%,–
Cc1ccc(C(=O)NNC(=O)c2cccs2)cc1,15.8%,–
O=C(Nc1cccc(F)c1)N1C2CCC1CC(O)(c1cccnc1)C2 (stereo unspecified),2.68%,–

SMILES,"activity, negative = inhibition",Potency
C=C(C(C)=O)C(O)c1ccc([N+](=O)[O-])cc1 (stereo unspecified),-8.28%,–
O=C(COC(=O)Cn1cnc2ccccc2c1=O)NCc1ccccc1Cl,-14.8%,–
COc1cc(SC#N)ccc1N=Cc1c(C)[nH]n(-c2ccc(C)cc2)c1=O,–,0.631 µM (active)
O=C(CSc1ncn[nH]1)Nc1nc(-c2cccc([N+](=O)[O-])c2)cs1,–,17.8 µM (active)
Cc1ccc(C(=O)NC(=S)Nc2ccccc2C)cc1,-1.81%,–
COc1ccccc1C1C(C#N)=C(N)Oc2c1c(-c1ccccc1)nn2-c1ccccc1 (stereo unspecified),1.85%,–
O=C(NNc1ccccn1)c1ccc(Cl)nc1,-11.2%,–
Cc1cc(NC(=O)CCC2COc3ccccc3O2)no1 (stereo unspecified),-3.2%,–
Cc1ccnc(NC(=O)c2ccoc2C)c1,7.63%,–
Cc1cc(C)nc(N2CCC(C(=O)Nc3ccc4c(c3)OCCO4)CC2)n1,-1.55%,–
NC(N)=Nc1nc2ccc(Br)cc2c(=O)[nH]1,11.2%,–
COc1ccnc(Oc2ccccc2)c1-c1ncn[nH]1,-0.551%,–
O=C(CN1CCN(c2ccc(O)cc2)CC1)Nc1cc(S(=O)(=O)N2CCOCC2)ccc1Cl,–,25.1 µM (active)
O=C1CC(=O)Nc2cc(S(=O)(=O)N3CCN(c4cccc(C(F)(F)F)c4)CC3)ccc2N1,-2.99%,–
COc1cc(NC(=O)c2cc([N+](=O)[O-])ccc2Br)ccc1NC(=O)c1ccco1,-7.19%,–
N#CC1=C(N)N(c2ccc(F)cc2)C(=O)C1,–,22.4 µM (active)
Cc1nnc(SCC(=O)N2CCc3ccccc32)n1-c1ccccc1,0.566%,–
O=C(Nc1cccc(CCc2ccccn2)c1)c1ccc(Cl)cc1,-0.24%,–
COc1ccccc1N1CCN(CC(=O)NCCc2ccc(S(N)(=O)=O)cc2)CC1,5.14%,–
CSc1nc(N(C)NC(=O)c2cccc(C)c2)c2ccccc2n1,-0.565%,–
CCCCOC(=O)c1ccc(N2C(=O)CC(N3CCN(C/C=C/c4ccccc4)CC3)C2=O)cc1 (stereo unspecified),–,12.6 µM (active)
COC(=O)c1c(NC(=O)CN2C(=O)NC(CCc3ccccc3)C2=O)sc2c1CCCCC2 (stereo unspecified),–,20 µM (active)
O=C(COc1ccccc1[N+](=O)[O-])NC1CC1,-0.186%,–
c1ccc(-c2cc(N3CCCCC3)c3ccccc3n2)cc1,-14.9%,–

SMILES,"activity, negative = inhibition",Potency
O=C(CSc1nc(C2CC2)nc2ccccc12)Nc1ccc2c(c1)OCCO2,3.13%,–
Cc1cc(OC(=O)c2ccccc2Cl)ccc1N1C(=O)CCC1=O,-0.192%,–
O=C(CSc1ccccc1)Nc1ccc(C(=O)Nc2cccc(O)c2)cc1,-9.58%,–
O=C(Nc1cccnc1)c1ccc(Cl)c([N+](=O)[O-])c1,6.15%,–
Cc1cc(C)cc(N)c1,–,25.1 µM (active)
CCCc1[nH]nc2c1C(c1c(C)nn(-c3ccccc3)c1Cl)C(C#N)=C(N)O2 (stereo unspecified),-7.97%,–
COc1ccc(-c2nnn(Cc3nc(N)nc(N4CCCCC4)n3)n2)cc1,–,0.562 µM (active)
CCCCn1c(N)c(N2CCOCC2)c(=O)n(CC(=O)NCCc2ccccc2)c1=O,8.85%,–
COC(=O)c1c(C)oc2ccc(N(C(=O)Oc3ccccc3)S(=O)(=O)c3ccccc3)cc12,-1.58%,–
CCN(CC)C(=O)Oc1ccc(Br)cc1C(=O)Nc1ccc(F)c(Cl)c1,4.26%,–
CCS(=O)(=O)c1cc([N+](=O)[O-])c(Sc2ccccc2N)s1,–,3.55 µM (active)
COc1ccc(OC)c(C(=O)c2ccc(C(=O)O)cc2)c1,20.8%,–
O=C(O)CCCCOn1ccnc1,-0.454%,–
CC1CCCCN1C(=S)NCc1ccccc1 (stereo unspecified),-0.534%,–
CCc1ccc(C2C(C#N)=C(N)Oc3n[nH]c(CC(=O)OC)c32)cc1 (stereo unspecified),-2.99%,–
CCCCCCC(=O)N(O)C1CC(=O)N(c2ccccc2)C1=O (stereo unspecified),–,0.316 µM (active)
CC1(C)CC(=O)C2=C(C1)Nc1cc(C(=O)c3ccccc3)ccc1NC2c1ccccn1 (stereo unspecified),-11.7%,–
Cc1c(C(=O)CN2CCOCC2)[nH]c2ccccc12,–,15 µM (active)
CC1(CCC(=O)OC2CCCCC2)OCCO1,-6.23% [at 13.5 µM],–
O=C(Nc1ccc(NC(=O)c2ccco2)c(Cl)c1)c1cccc([N+](=O)[O-])c1,7.34%,–
Cc1ccccc1NC(=O)c1nn(-c2ccc(F)c(F)c2)ccc1=O,0.92%,–
CCC(=O)c1ccc(OCC(O)Cn2nc(C)c(C(C)=O)c2C)cc1 (stereo unspecified),6.23%,–
COc1ccc(OC)c(N=Cc2c(O)[nH]c3ccccc23)c1,-3.97%,–

# Source: PubChem BioAssay AID1030 (National Center for Advancing Translational Sciences (NCATS), 2008)
